Laboratory results: PubChem BioAssay AID1159580 (chemical genetic matrix, 2015)
Several values for one entry are separate records, joined by “and”; a condition that tells them apart may be missing. Equal entries are not always repeated. In all, about 5,500 compounds went through this assay and about 2,000 (36%) were called active. Inconclusive results (about 18%) are left out. The list shows a part of the results. Unmarked numbers belong to inactive results. No stated cut-off is given here; in the data, active means normalized growth mostly below about 0.91 (no sharp cut-off); inconclusive means no clear call, values can overlap the other calls; inactive means mostly above about 0.92.

Experiment: chemical genetic growth profiling, strain panel (AID 1159580);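 further: tested at 20 µM; growth read once vehicle control cultures reached saturation at 30 °C; 1 = growth at the plate median or of vehicle wells; lower values mean less growth of the strain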
Conditions: S. cerevisiae deletion strains, growth OD

## COc1cc(C/C=C/c2ccccc2)c(OC)cc1O
Locus YAL013W, strain DEP1, hits give low values
  normalized growth: 0.989
Locus YAL021C, strain ccr4, hits give low values
  normalized growth: 0.901 (active)
Locus YAL026C, strain drs2, hits give low values
  normalized growth: 0.936
Locus YAL030W, strain snc1, hits give low values
  normalized growth: 0.956
Locus YBL061C, strain skt5, hits give low values
  normalized growth: 0.964
Locus YBR009C, strain hhf1, hits give low values
  normalized growth: 0.969
Locus YBR021W, strain FUR4, hits give low values
  normalized growth: 1.04
Locus YBR023C, strain chs3, hits give low values
  normalized growth: 0.95
Locus YBR171W, strain sec66, hits give low values
  normalized growth: 0.962
Locus YBR229C, strain ROT2, hits give low values
  normalized growth: 0.979
Locus YBR231C, strain swc5, hits give low values
  normalized growth: 0.942
Locus YBR279W, strain paf1, hits give low values
  normalized growth: 0.95
Locus YCL011C, strain gbp2, hits give low values
  normalized growth: 0.936
Locus YCL016C, strain dcc1, hits give low values
  normalized growth: 0.944
Locus YCL029C, strain bik1, hits give low values
  normalized growth: 0.962
Locus YCL061C, strain MRC1, hits give low values
  normalized growth: 0.967
Locus YCL069W, strain vba3, hits give low values
  normalized growth: 0.98
Locus YCR088W, strain abp1, hits give low values
  normalized growth: 0.958
Locus YDL005C, strain med2, hits give low values
  normalized growth: 0.948
Locus YDL035C, strain GPR1, hits give low values
  normalized growth: 1.04
Locus YDL040C, strain nat1, hits give low values
  normalized growth: 0.973
Locus YDL074C, strain BRE1, hits give low values
  normalized growth: 1.01
Locus YDL101C, strain DUN1, hits give low values
  normalized growth: 0.951
Locus YDL185W, strain tfp1, hits give low values
  normalized growth: 0.932
Locus YDL192W, strain arf1, hits give low values
  normalized growth: 0.982
Locus YDR001C, strain nth1, hits give low values
  normalized growth: 0.966
Locus YDR069C, strain doa4, hits give low values
  normalized growth: 0.943
Locus YDR101C, strain arx1, hits give low values
  normalized growth: 1.03
Locus YDR137W, strain rgp1, hits give low values
  normalized growth: 0.939
Locus YDR159W, strain sac3, hits give low values
  normalized growth: 1
Locus YDR162C, strain NBP2, hits give low values
  normalized growth: 0.993
Locus YDR195W, strain ref2
  normalized growth: 1
Locus YDR297W, strain sur2, hits give low values
  normalized growth: 0.955
Locus YDR318W, strain mcm21, hits give low values
  normalized growth: 0.989
Locus YDR334W, strain swr1, hits give low values
  normalized growth: 0.941
Locus YDR335W, strain msn5, hits give low values
  normalized growth: 0.95
Locus YDR388W, hits give low values
  normalized growth: 0.947
Locus YDR392W, strain spt3, hits give low values
  normalized growth: 0.721 (active)
Locus YDR502C, strain sam2, hits give low values
  normalized growth: 0.964
Locus YEL003W, strain gim4, hits give low values
  normalized growth: 0.959
Locus YEL037C, strain rad23, hits give low values
  normalized growth: 0.958
Locus YEL061C, strain CIN8 (second series), hits give low values
  normalized growth: 0.96
Locus YEL061C, strain CIN8, hits give low values
  normalized growth: 0.968
Locus YER015W, strain faa2, hits give low values
  normalized growth: 0.935
Locus YER016W, strain bim1, hits give low values
  normalized growth: 0.961
Locus YER110C, hits give low values
  normalized growth: 0.924
Locus YER111C, strain swi4, hits give low values
  normalized growth: 0.978
Locus YER155C, strain BEM2 (second series), hits give low values
  normalized growth: 0.915
Locus YER155C, strain BEM2, hits give low values
  normalized growth: 0.96
Locus YER167W, strain BCK2, hits give low values
  normalized growth: 0.968
Locus YFR010W, strain ubp6, hits give low values
  normalized growth: 0.944
Locus YGL078C, strain dbp3, hits give low values
  normalized growth: 0.994
Locus YGL086W, strain mad1, hits give low values
  normalized growth: 0.986
Locus YGL167C, strain pmr1, hits give low values
  normalized growth: 0.943
Locus YGL173C, strain kem1, hits give low values
  normalized growth: 0.977
Locus YGL227W, strain vid30, hits give low values
  normalized growth: 0.973
Locus YGL240W, strain doc1, hits give low values
  normalized growth: 0.939
Locus YGL248W, strain PDE1, hits give low values
  normalized growth: 0.967
Locus YGL253W, strain hxk2, hits give low values
  normalized growth: 0.971
Locus YGR078C, strain PAC10, hits give low values
  normalized growth: 0.964
Locus YGR135W, strain pre9, hits give low values
  normalized growth: 0.95
Locus YGR229C, strain SMI1, hits give low values
  normalized growth: 1.01
Locus YGR252W, strain gcn5, hits give low values
  normalized growth: 1.1
Locus YHR013C, strain ard1, hits give low values
  normalized growth: 0.926
Locus YHR027C, strain rpn1, hits give low values
  normalized growth: 0.945
Locus YHR030C, strain SLT2, hits give low values
  normalized growth: 0.963 and 1.06
Locus YHR079C, strain IRE1 (second series), hits give low values
  normalized growth: 0.968
Locus YHR079C, strain IRE1, hits give low values
  normalized growth: 1.04
Locus YHR094C, strain hxt1, hits give low values
  normalized growth: 0.961
Locus YHR129C, strain ARP1, hits give low values
  normalized growth: 0.966
Locus YHR142W, strain chs7, hits give low values
  normalized growth: 0.919
Locus YHR200W, strain rpn10, hits give low values
  normalized growth: 0.983
Locus YIL066C, strain RNR3, hits give low values
  normalized growth: 0.971
Locus YIL073C, strain SPO22, hits give low values
  normalized growth: 0.938
Locus YIL125W, strain kgd1, hits give low values
  normalized growth: 0.979
Locus YIR030C, strain dcg1, hits give low values
  normalized growth: 0.956
Locus YJL092W, strain hpr5, hits give low values
  normalized growth: 0.957
Locus YJL095W, strain BCK1 (second series), hits give low values
  normalized growth: 0.95
Locus YJL095W, strain BCK1, hits give low values
  normalized growth: 0.935 and 1.06
Locus YJL115W, strain asf1, hits give low values
  normalized growth: 0.939
Locus YJL129C, strain trk1, hits give low values
  normalized growth: 0.949
Locus YJL134W, strain LCB3, hits give low values
  normalized growth: 0.964
Locus YJL154C, strain vps35, hits give low values
  normalized growth: 0.959
Locus YJL164C, strain tpk1, hits give low values
  normalized growth: 0.929
Locus YJL166W, strain qcr8, hits give low values
  normalized growth: 0.955
Locus YJL168C, strain set2, hits give low values
  normalized growth: 0.965
Locus YJL187C, strain SWE1 (second series), hits give low values
  normalized growth: 0.967
Locus YJL187C, strain SWE1, hits give low values
  normalized growth: 0.954
Locus YJR043C, strain POL32, hits give low values
  normalized growth: 1.08
